# Reference: the supplement of paper PMC11417369
# ± gives the standard deviation of the averaged measurements. The full ranking holds about 25,000 sequences; the median of “ln(normalized median fluorescence intensity)” is about 8.6, and the highest 2% start at about 10. The full list was thinned out, with the highest values kept by preference.
# Tested on: PfAP2-EXP AP2 domain (GST-tagged)
# Assay: gcPBM binding intensity (ln(normalized median fluorescence intensity)); higher = stronger DNA binding
# Method in brief: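 The highest Masliner-normalised natural-log median intensity across replicate spots of either probe orientation is reported as binding intensity. GST-tagged P. falciparum DNA-binding domains expressed in E. coli were applied for 1 h to an Agilent 4 × 180k array of primer-extended double-stranded 36-bp intergenic genomic probes plus negative controls, and bound protein was detected with Alexa488 anti-GST antibody and scanned at 488 nm.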
row,Sequence,gcPBM binding intensity (ln)
1,CATATAAATAAACACACACACACATATATATATATA [CACACA_site5309],10.2 ± 0.29
2,TGTTCATTTATTTACTTACACACTTTATATATGTGG [CACACA_site1410],8.79 ± 0.53
3,TTTTATTATTCTTCTCTCTTATATATATATATATAT [CACACA_negctrl_site646],10.2 ± 0.26
4,TATACTTTATATATTTTGTATATATATTTTTTTTAT [TGCATGCA_negctrl_site530],8.43 ± 0.31
5,TTTGTAATAACATATGCATGTTCAAAAAATAAAATA [TGCATGCA_site817],8.4 ± 0.36
6,ATTATTAATAATTGTGTGCACAAATATTTATATGCT,8.86 ± 0.092
7,TGTAGATAAAATAAACGTACGTATTGATTTTTTTCA [XGTACX_site1610],8.26 ± 0.41
8,AAAAAAGATAATTATGCACACACACCCACCCACCCA [CACACA_site8825],9.57 ± 0.41
9,TATATTAAATATTACACACATACATTTAGTGTCAAA [CACACA_site1990],8.35 ± 0.37
10,AAGTTTTTTTTTAACACACACATAATAAAATAAATA [CACACA_site446],8.46 ± 0.31
11,AGGTACTTTTTTAAAACACACATATAATAAATACAC [CACACA_site4730],8.84 ± 0.28
12,TATATATATATGTGCACACATAATAAAAAAAAAAAT [CACACA_site3831],9.9 ± 0.11
13,TATAATAATAATTATTGTACGATTAGGTTAATTCAT [XGTACX_site1984],8.37 ± 0.23
14,TTAAAAAAAATATAATGTACTTGTAGAATTATATTT [XGTACX_site6220],8.09 ± 0.26
15,AATATTTTTTTTTAAACATGCATATTTGCATTACCC [TGCATGCA_site437],8.58 ± 0.41
16,TTCTAATATTTTTGCACACTAAACAATAAATTTCCT [CACACA_site3944],8.885 ± 0.078
17,TAAAAATCCACAAGCACACAAATGTACATATATATA [CACACA_site2462],8.71 ± 0.24
18,GTGTAAAAATTAAAGTGTACACATATATATATATAT [XGTACX_site2251],10.2 ± 0.31
19,TAAGAAAATATTTATGTATGCATGTCCTAATATTTC [TGCATGCA_site295],8.44 ± 0.3
20,AATCTTAAAAATATATGTACTAAAAAAAAAAAAAAT [XGTACX_site6195],8.37 ± 0.47
21,CATTAAAAAGAAAGTTCACACACATATATATGACGG [CACACA_site8836],8.84 ± 0.57
22,TTAATATTAATTATATGTACATATAATATATATATA [XGTACX_site1757],9.18 ± 0.13
23,AATGTAAAATATATGTGTACATATGTTTATATATAT [XGTACX_site2216],8.71 ± 0.23

row,Sequence,gcPBM binding intensity (ln)
1,TTACTACTATATTATACACACATATATATATATATA [CACACA_site2621],10.3 ± 0.23
2,TACAAAAAAATAAATAATAAAAAAAAATATATATAA [XGTACX_negctrl_site344],8.38 ± 0.38
3,GATATGTGTATAATATGTACATATATATATATATAT [XGTACX_site6531],10.2 ± 0.5
4,CAAGAATAAAAATACAAGCACACATGTATGAAATAT [CACACA_site3214],8.91 ± 0.42
5,GCCAATAAAGATGTGGTGCATTATATATATATATAT,10.3 ± 0.23
6,ATACAAAAGGGGAATACACACACATATATATATATA [CACACA_site8694],10.1 ± 0.33
7,TATTTATTCTCCAACACACACACATATATTTATATA [CACACA_site7376],8.69 ± 0.53
8,AATATAAAATCAAGAAATTAAAAAAAAACAGAAAAC [CACACA_negctrl_site1004],8.93 ± 0.49
9,TTATATGGATATACAGTGCATATATACATATAAGTG,8.61 ± 0.26
10,TATTTACAAAAAAAATATAAAAAATATAAAATATAT [CACACA_negctrl_site575],8.12 ± 0.31
11,ATAAATAATATAAATACACACTAAAAAAAATATATA [CACACA_site4456],8.62 ± 0.54
12,GCTTAGTTATATAACTGTACTATTTTTATTTATATG [XGTACX_site884],9.16 ± 0.83
13,ATATATTATATAAAGTGTACAAAAAAAATATATAAA [XGTACX_site8065],8.91 ± 0.41
14,AATAAATAAATATATTGTACATATATATATATATAT [XGTACX_site8627],10.2 ± 0.4
15,ATTTTATTTATATACACACACATATATATATTATAT [CACACA_site822],8.77 ± 0.44
16,AGGATATGCAGACACACACACATATAGATTTATATA [CACACA_site7100],8.41 ± 0.48
17,ATATAAATATAGTGTGCACACACATAATATATATAT [CACACA_site8713],9.38 ± 0.057
18,CACAAGAAAGTTCACACACACACATATATATATATA [CACACA_site6009],10.2 ± 0.18
19,ATATATATATATAATGCACACATTATGAATTATGTA [CACACA_site3384],9.98 ± 0.26
20,TATATATAAACATAATGTACATATAATAAGTAATAT [XGTACX_site497],8.89 ± 0.45
21,AAGATATGAGGGAATACACACATATATATATATATA [CACACA_site1581],10.2 ± 0.43
22,AATAAAAATAAAAATTGTACACTTTTTTAATATTTA [XGTACX_site892],8.11 ± 0.25
23,CATACATATATTATTGCACACATATAAAATACCCCC [CACACA_site9292],10.2 ± 0.33

row,Sequence,gcPBM binding intensity (ln)
1,TATATATATTTATGTACACACATATATACCTTTCAT [CACACA_site5479],8.74 ± 0.23
2,GTAGTAATAAATCTAGTGCATTATATATAACAAAAA [GTGCAC_site9803],8.81 ± 0.3
3,TTGTATATATATGGAAAAATATATATATATATATAT [GTGCAC_negctrl_site591],10.3 ± 0.29
4,AATATAATATAATGCACACATAAAAAAAAAAAAATC [CACACA_site1303],8.7 ± 0.32
5,ATAATATCATAATATTGTACATATTTTATTTTAAAT [XGTACX_site1115],8.36 ± 0.29
6,AAAAAAAAAAAAAAAACACACACATATATATATATA [CACACA_site8571],10.1 ± 0.21
7,ATATATATATATATGTGTACATATATTAAGATATAT [XGTACX_site1065],10 ± 0.3
8,AAGACAATATATGCAGTGCATATACATACATATATA,8.65 ± 0.25
9,TAGAAATATATTTATTGTACATTGTATATATTATAT [XGTACX_site7584],8.35 ± 0.48
10,TCATACGAAATATAAACACACATACAATAAATAAAT [CACACA_site5156],8.78 ± 0.44
11,ACAATAAAATATGGCACACATATATATATATATTTA [CACACA_site3],8.43 ± 0.34
12,GTTGTAAAAAGAAAATGTACGTAATAAATATATATA [XGTACX_site3081],8.93 ± 0.38
13,GGTATATATTTATAATGTACATATTCATATATATAA [XGTACX_site3291],8.45 ± 0.39
14,AAAAAATACATCAAAAGAAACATATATATATATATA [GTGCAC_negctrl_site719],10.2 ± 0.67
15,ATTTCCTGGCTACTGTGTACTGACCTCCAGACTGCT [XGTACX_site2005],8.81 ± 0.55
16,AGGATACACAGACACACACACATATATATATATATA [CACACA_site907],10 ± 0.45
17,AACAGACGAAGACACACACACATATATATATATATA [CACACA_site1020],10.2 ± 0.21
18,TTTTAATAATATGGATGTACATAAAAATAAATAAAT [XGTACX_site7937],9.04 ± 0.38
19,CACACCCACCAACACACACACACACCCACCCATATA [CACACA_site366],8.61 ± 0.57
20,ATTTTTTTCTTAGGAGTGCACTTATATTTATTTTAT,9.12 ± 0.11
21,GATATTACGTGTTTGGTATTTTTTGATGTTAATAGG [CACACA_negctrl_site105],8.8 ± 0.52
22,ATTAAATACTTCGATTGTACAATTTTTTTTTTTTTT [XGTACX_site832],8.59 ± 0.59
23,CACATAAAATAAGGTGCATGCAAACGAGAAAATAAA [TGCATGCA_site75],10.5 ± 0.11

row,Sequence,gcPBM binding intensity (ln)
1,ATTCTAATCATATACACACCCATATATATATATATA [CACACA_site1774],10.3 ± 0.3
2,AATTATAAAAAAAAAAAAAAAAAAAAAAACTAAATG [CACACA_negctrl_site1379],8.11 ± 0.47
3,GGGGGGAGGGTGAATACACACGTAATAATCATAAAC [CACACA_site8502],10.6 ± 0.22
4,ATATATATATATAGTTGTACTTAATTTTATATGTTA [XGTACX_site5256],10.2 ± 0.15
5,AAAAAAAATATAATATGTACATATCTATATATCAAC [XGTACX_site4881],8.55 ± 0.38
6,TCAAAGCACCCATACACACACATATATATATATATA [CACACA_site4317],10.3 ± 0.19
7,TTTATATTGTTTTATTGTACATATATATTTATACAT [XGTACX_site6821],8.81 ± 0.4
8,TATTTTTCCATTGGGGGTACATGTGTTATATTTATT [XGTACX_site5914],10.4 ± 0.76
9,ATATATATATATGTATGTACGTATGTATGTATGAAT [XGTACX_site4857],9.91 ± 0.29
10,AATTTTTTATTAAACACACAAACATATATATATATA [CACACA_site1937],9.94 ± 0.35
11,CTGAAATTAACAAAAGTGCATAAAAATAAAAAATAT [GTGCAC_site9652],8.99 ± 0.29
12,CATATTTTATTATATACATGCAATTTTAATATATAT [TGCATGCA_site544],8.59 ± 0.25
13,TTTTTTTTTATATTTAGTACATATATATTATTATAT [XGTACX_site3334],8.39 ± 0.31
14,TCTTACGGATTCATTGTGCACATATATATATATATA [GTGCAC_site9896],10.2 ± 0.45
15,CATGTATTTTATATTACACACTAATATTATAGATAT [CACACA_site6819],8.27 ± 0.28
16,CATATTTTGAACTTCACACATATATATATATATATA [CACACA_site4228],10.2 ± 0.3
17,ATTTTTTTATAAGAAAATTTCTAACGTTAAAAAAAA [CACACA_negctrl_site1367],8.38 ± 0.59
18,AAACAAATATATATATGTACTTATAAAAAAAAAAAT [XGTACX_site2211],8.54 ± 0.45
19,TATATATATAAATACACACACACAAAAAAAAAAAAA [CACACA_site4930],8.6 ± 0.34
20,TCTATAAAGGAATATACACACATATATATATATATA [CACACA_site410],10 ± 0.26
